CYP2C19 inhib: blocks human cytochrome P450 2C19 | inhibition, % at 5 µM | 96,000 compounds, 21% hits | CYP2C19 Supersomes, luciferin-H EGE luminescence, 30 min | AID 778 | P33261;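 active = CYP2C19 inhibition above a set limit at 5 µM in the primary screen, cut at about 50% in these data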
CYP2C19 activ: activators of human cytochrome P450 2C19. P33261. recombinant CYP2C19, luciferin-H EGE luminescence; hits give high values; 0 = fully inhibited enzyme, 1 = untreated enzyme. activation factor at 5 µM. 96,000 tested, under 10 active. AID 1025;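 active = activation factor of at least 2 at 5 µM in the primary screen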
CYP2C9 inhib: inhibitors of human CYP2C9; inhibition, % at 5 µM; 96,000 compounds, 20% hits; CYP2C9 Supersomes, luciferin-H conversion, luminescence; P11712;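 active = blocking of liver enzyme CYP2C9 beyond about 50% at 5 µM, limit read from the data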
Target sequence (P11712 whole entry, looked up): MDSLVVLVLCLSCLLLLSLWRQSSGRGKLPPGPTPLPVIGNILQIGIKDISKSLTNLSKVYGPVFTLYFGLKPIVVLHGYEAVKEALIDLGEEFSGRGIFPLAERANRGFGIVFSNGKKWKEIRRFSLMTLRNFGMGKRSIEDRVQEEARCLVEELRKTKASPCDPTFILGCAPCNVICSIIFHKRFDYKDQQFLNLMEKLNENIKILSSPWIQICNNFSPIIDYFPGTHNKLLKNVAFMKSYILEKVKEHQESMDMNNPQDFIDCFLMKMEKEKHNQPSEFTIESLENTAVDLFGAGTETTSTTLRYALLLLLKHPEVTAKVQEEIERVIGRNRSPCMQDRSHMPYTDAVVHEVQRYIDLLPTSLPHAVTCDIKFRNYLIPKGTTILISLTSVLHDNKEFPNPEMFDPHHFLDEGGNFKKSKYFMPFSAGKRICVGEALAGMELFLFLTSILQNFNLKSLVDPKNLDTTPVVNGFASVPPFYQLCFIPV
EphB4 antag: blocks human EphB4 binding to ephrin-B2. inhibition, % at 7 µM. AID 720. 97,000 compounds, 0.15% hits. EphB4 LBD / TNYL-RAW-Alexa532 peptide, fluorescence polarization. P54760;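 active = inhibition above the screen-wide mean inhibition plus 3 SD, cut at about 15% in these data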
CYP2C9 activ: CYP2C9 (human) activation; recombinant CYP2C9, luciferin-H conversion, luminescence; hits give high values; factor 1 = untreated enzyme, 0 = blocked; activation factor at 5 µM; AID 1024; P11712; 96,000 compounds, 1.4% hits;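 active = activation factor of 2 or more for CYP2C9 at a 5 µM dose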
Numbers stand for hits; . = inactive; / = no result given. An excerpt weighted towards active compounds, which were near 27% of everything screened.

SMILES	CYP2C19 inhib	CYP2C19 activ	CYP2C9 inhib	EphB4 antag	CYP2C9 activ
CCc1cc2cc(C)ccc2nc1SCC(=O)N1CCN(C(=O)c2ccco2)CC1	.	.	70	.	.
Cc1ccc(-c2noc(CCC(=O)Nc3ccc4c(c3)OCO4)n2)cc1	.	.	.	.	.
Cc1ccc(C)c(Cn2cnc3c(cnn3C(C)(C)C)c2=O)c1	97	.	.	.	.
CCOC(=O)N1CCN(S(=O)(=O)c2ccc(OC)c(Cl)c2)CC1	98	.	.	.	.
CCOC(=O)CNC(=O)c1cccs1	/	/	/	.	/
Cc1ccc(S(=O)(=O)N(CCCN2CCCC2=O)Cc2cc3c(C)ccc(C)c3[nH]c2=O)cc1	.	.	63	.	.
CCOC(=O)c1c(-n2c(C)cc(C=O)c2C)sc2c1CCCC2	.	.	61	.	.
O=C(Nc1nccs1)c1ccc2nccnc2c1	.	.	.	.	.
CCC(C)Sc1nc2ccccc2n1CC(=O)O (stereo unspecified)	.	.	88.1	.	.
CCCOc1ccc(C(CC(=O)O)NC(=O)c2cccs2)cc1 (stereo unspecified)	.	.	.	.	.
CCOP(=O)(c1ccc(N(C)C)cc1)C(O)c1ccccc1OC (stereo unspecified)	.	.	.	.	.
CCSc1nc2ccccc2n1S(=O)(=O)c1ccccc1	.	.	.	.	.
CCc1cc(-c2n[nH]c(=S)n2-c2cccc(C)c2)cs1	63.3	.	.	.	.
CCN(CC)C(=O)CSc1nnc2sc3ccccc3n12	77	.	.	/	.
CN(c1ccccc1C(=O)N1CCCC1)S(C)(=O)=O	.	.	.	.	.
CCOc1ccc(OCC)c(-c2c(=O)n(OCc3ccccc3Br)c3ccccc3[n+]2[O-])c1	74	.	.	.	.
COC(=O)CCc1c(C)[nH]c(C(=O)OCc2ccccc2)c1C	62.3	.	.	.	.
Cc1noc(C)c1COc1cccc(C(=O)OC(C)C(=O)Nc2ccc3c(c2)OCO3)c1 (stereo unspecified)	.	.	80.7	.	.
Cc1ccc(NC(=O)C2C3C=CC4(CN(Cc5cccnc5)C(=O)C24)O3)cc1F (stereo unspecified)	58.2	.	.	/	.
Cc1nc(N2CCN(C(=O)c3ccco3)CC2)c2oc3ccccc3c2n1	70	.	53	/	.
O=C(CSCC(=O)Nc1nccs1)Nc1ccccc1	.	.	.	.	.
COC(=O)c1ccc(S(=O)(=O)NCCSc2nnc3c4ccccc4n(C)c3n2)cc1	68	.	95	/	.
O=c1c(-c2nnc(SCc3ccc(Cl)c(Cl)c3)o2)cccn1Cc1ccccc1	84	.	56	.	.
CC(Oc1ccccc1F)C(=O)Nc1ccc2ccccc2c1 (stereo unspecified)	/	/	/	.	/
COc1cc(C(=O)Oc2cccc(C=O)c2)cc(OC)c1OC	.	.	.	.	.
SMILES	CYP2C19 inhib	CYP2C19 activ	CYP2C9 inhib	EphB4 antag	CYP2C9 activ
COc1ccccc1S(=O)(=O)Cc1ccc(C(=O)NCc2cccnc2)o1	.	.	.	.	.
CCOC(=O)C1CCCN(CC(O)COc2ccc(OC)cc2C(C)(C)C)C1 (stereo unspecified)	.	.	56	.	.
O=C(Nc1ccccc1)c1ccc(S(=O)(=O)NCc2ccco2)cc1	.	.	.	.	.
Cc1ccc(S(=O)(=O)NCCSc2nnc(N)s2)cc1	95.5	.	.	.	2
COc1ccc(OC)c(C(c2nnnn2C2CCCC2)N2CCN(c3ccccc3)CC2)c1 (stereo unspecified)	90	.	82	/	.
Cc1cc(NS(=O)(=O)c2ccc(CC(C)C)cc2)no1	72	.	90	.	.
COC(=O)C1=C(O)CSC1=Nc1cccc(C(F)(F)F)c1	.	.	.	.	.
CCc1c(C)sc(NC(=O)C2CC2c2ccccc2)c1C(N)=O (stereo unspecified)	.	.	.	.	.
COc1ccc(O)c(-c2c(-c3ccc(Cl)cc3)n[nH]c2C)c1	99	.	72	.	.
COC(=O)c1c(NC(=O)C2CC(=O)NN2Cc2ccccc2)sc(C)c1C (stereo unspecified)	85.5	.	82.3	.	.
CC(/C=N/NC(=O)c1cc(-c2ccncc2)nc2ccccc12)=C\c1ccco1	96	.	100	.	.
O=C(Cn1ncc2c3ccccc3n(Cc3ccc(F)cc3)c2c1=O)N1CCN(c2ncccn2)CC1	99	.	95	.	.
CCC(C)NC(=O)c1ccc(CS(=O)(=O)Cc2ccc(Cl)cc2)o1 (stereo unspecified)	67.3	.	63.4	.	.
O=C1c2ccccc2-c2nc3ncnn3c(-c3ccccc3)c21	/	/	/	.	/
CCN(CCNC(=O)Nc1ccc(Cl)cc1)c1ccccc1	58.6	.	.	.	.
Cc1ccc(C)c(N2CCN(CC3CC=CCC3)CC2)c1 (stereo unspecified)	.	.	.	.	.
CC(=O)/C(=N/Nc1cccc(C)c1)N1CCOCC1	67	.	68	.	.
Cc1ccc(NCc2nnc(SCC#N)o2)c(C)c1	/	/	/	.	/
COc1ccc2[nH]c(C)c(C(=O)CN3CCN(C/C=C/c4ccccc4)CC3)c2c1	.	.	54	.	.
N#Cc1c(-c2ccccc2)ccn(Cc2cccc(Cl)c2)c1=O	77	.	51	.	.
COc1ccc(NC(=O)c2sccc2C)c([N+](=O)[O-])c1	.	.	.	.	.
COCc1cc(=O)[nH]c(Nc2nc(C)c3ccccc3n2)n1	.	.	.	.	.
CCC(NC(=O)Nc1ccc(O)cc1)(C(F)(F)F)C(F)(F)F	.	.	.	.	.
Cc1cc(C)c(OCCCCNCc2ccccc2)c(Cl)c1	.	.	.	.	.
CCn1c(SCC(=O)c2ccccc2)nnc1-c1ccoc1C	97	.	54	.	.
SMILES	CYP2C19 inhib	CYP2C19 activ	CYP2C9 inhib	EphB4 antag	CYP2C9 activ
CCC(Sc1nc2cc3c(cc2c(=O)n1Cc1ccco1)OCO3)C(=O)NCCOC (stereo unspecified)	.	.	.	.	.
COc1ccccc1N1CCN(C(=O)CSc2nc3ccccc3c(=O)n2CC2CCCO2)CC1 (stereo unspecified)	.	.	65.9	.	.
CC(=O)Nc1cccc(NC(=O)CCn2c(=O)sc3ccccc32)c1	.	.	.	.	.
O=C(COc1ccc(Br)cc1)Nc1ccc(-c2nnc(-c3ccco3)o2)cc1	64	.	.	.	.
Cc1cc(C)nc(SCCN2CCOCC2)n1	.	.	.	.	.
Cc1cc2cc(C(c3nnnn3C3CCCC3)N(Cc3cccnc3)Cc3ccco3)c(=O)[nH]c2cc1C (stereo unspecified)	60	.	60	.	.
O=C(Nc1ccccc1Cl)NC1(C(=O)N2CCCC2)CCCCC1	/	/	/	.	/
COc1cc(C(=S)N2CCCC2)cc(OC)c1O	61	.	.	.	.
CC(C)(C)SCCNC(=O)c1ccccc1	62.4	.	.	.	.
CNc1nc(-c2c[nH]c3ccccc23)cs1	73	.	78	.	.
Cc1cc(N(C)C)c(C#N)c(NCc2ccccc2)n1	.	.	.	.	.
O=C1CCCC(=NCc2ccco2)C1	.	.	.	.	.
C#CC(C)(CC)NC(=O)c1cc(OC)c(OC)c(OC)c1 (stereo unspecified)	.	.	.	.	.
COc1cc(OC)cc(C(C(=O)NCc2ccccc2)N(Cc2ccco2)C(=O)c2ccno2)c1 (stereo unspecified)	69.1	.	60.3	.	.
C=CCc1ccc(OCCCOc2ccc(C)cc2OC)c(OC)c1	59	.	.	.	.
CCc1nc(-c2ccccc2O)n(-c2ccccc2)n1	74	.	.	.	.
COc1ccc(NC(=O)c2c(-c3ccccc3Cl)noc2C)c(OC)c1	59.2	.	.	/	.
